# In the library only some 19% were active in any assay of this set; here they are far more common.
# HT1080NT lethal = kills 2HG-producing HT-1080-NT fibrosarcoma cells. HT-1080-NT fibrosarcoma viability, CellTiter-Glo ATP luminescence, 48 h. Potency, µM (series often up to 46.1 µM), for the others: at the highest dose activity, negative = less viability, usual class: cytotoxic. 1.6% of 360,000 active;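 note: NT is the 2HG producing partner of a matched IDH1 knockdown line; 0% = DMSO-treated cells and -100% = media-only wells without cells; nearly all actives have a fitted effect of over 55% in size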
#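 HT-1080-NT fibrosarcoma cells (2HG-overproducing), 750 cells/well in RPMI with 5% FBS, dosed after 2 h and incubated 48 h at 37C. CellTiter-Glo luminescence normalized to DMSO and no-cell wells; concentration-response curves fitted and classed.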
# DT40 TDP1 no CPT = qHTS for Inhibitors of human tyrosyl-DNA phosphodiesterase 1 (TDP1): qHTS in cells in absence of CPT | 15% of 420,000 active | AID 686978, 2013 | DT40 Tdp1-/- hTDP1 cells, no CPT, ATP luminescence, 48 h | Potency, µM (titrated, usually from 46.2 µM), inactives show at the highest dose activity change, negative = growth inhibition, usual class: inhibitors; note: nearly all actives have a fitted effect of over 55% in size
#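 Growth kinetics read by CellTiter-Glo luminescence after ≥48 hr at 37 °C. Cells: DT40 Tdp1-/- stably carrying human TDP1, 400 per well, compound exposure in the absence of CPT (DMSO vehicle).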
# HT1080 IDH1KD tx = toxicity to HT-1080 IDH1 knockdown cells (counter line); HT-1080 IDH1 knockdown viability, ATP luminescence, 48 h; Potency, µM (doses to about 46.1 µM), for inactives: at the highest dose activity, negative = toxicity, usual class: cytotoxic; 2% of 360,000 active;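 note: 0% = DMSO wells and -100% = cell-free medium wells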
#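 IDH1KD HT-1080 cells, 750/well, RPMI + 5% FBS; compound pinned after 2 h settling; 48 h, 37 °C; CellTiter-Glo luminescence; % activity normalised to DMSO and no-cell wells; curves fitted, classed by r2 and efficacy.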
# KB-V1 MDR tox = kills drug-selected multidrug resistant KB-V1 cells | 3.4% of 400,000 active | KB-V1 MDR cells viability, CellTiter-Glo, 72 h | AID 1347076 | Potency, µM (top dose mostly 46.1 µM), usual class: cytotoxic; note: nearly all actives have a fitted effect of over 60% in size
#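 KB-V1, DMEM (no phenol red) + 10% FBS; cpd pin-transferred, titration series; 72 h, 37 degrees C; CellTiter-Glo, luminescence. Data normalized, curve-fit.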
# KB-3-1 cytotox = KB-3-1 parental cell cytotoxicity; KB-3-1 viability, CellTiter-Glo ATP luminescence, 72 h; Potency, µM (top dose mostly 46.1 µM), usual class: cytotoxic; 1.4% of 400,000 active; note: nearly all actives have a fitted effect of over 60% in size
#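 Cells are dispensed, compounds pinned in, plates held at 37 °C for 72 h, then CellTiter-Glo is added and luminescence read after 10 minutes. Cell line: parental KB-3-1 in phenol-red-free DMEM, 10% FBS.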
# DT40 TDP1 CPT = DT40-hTDP1 cell growth loss with CPT; Potency, µM (doses to about 46.2 µM), without a hit: at the highest dose activity change, negative = growth inhibition, actives largely listed as inhibitors; chicken DT40 Tdp1-/-;hTDP1 cells + 20 nM CPT, ATP luminescence, 48 h; 12% of 420,000 active; note: nearly all actives have a fitted effect of over 55% in size
#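 Cell growth measured by CellTiter-Glo luminescence after a minimum 48 h, 37 C compound exposure with 20 nM CPT in Tdp1-knockout DT40 cells stably expressing hTDP1, seeded 400/well; qHTS titration format.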
# Numbers without * were called inactive; i = inactive; ? = inconclusive; . = not tested or not shown; [ ] = remark or other dose. Calls come from the whole dose curve; as a rule, active = well fitted curve in the direction sought with a large enough effect; inconclusive = small, poorly fitted or top-dose-only effect, or another doubt; inactive = no such curve, though single readings can be large; an effect the other way counts as inactive or inconclusive. Unless noted, % is set by controls: 0 for no effect and ±100 for the full control effect; potency is the fitted concentration of half-maximal effect.
SMILES,HT1080NT lethal,DT40 TDP1 no CPT,HT1080 IDH1KD tx,KB-V1 MDR tox,KB-3-1 cytotox,DT40 TDP1 CPT
CC(C)Oc1cc(F)ccc1-c1cc(C(=O)Nc2ccccc2)[nH]n1,-13%,23µM*,3%,i,i,?
Cc1ccc(OCC(=O)Nc2ccc3c(c2)nc(CCN2CCN(c4ccccn4)CC2)n3C)cc1,21µM*,21µM*,21µM*,i,i,23µM*
OCC(Cc1ccccc1)Nc1c2ccccc2nc2ccccc12 (stereo not given),-29%,16µM*,?,?,i,?
CO[C@@H]1[C@@H](OC2OC(C)C(OC3CC(C)(O)C(OC(=O)CC(C)C)C(C)O3)C(N(C)C)C2O)[C@@H](CC=O)C[C@@H](C)C(=O)/C=C\C2O[C@H]2C[C@@H](C)OC(=O)C[C@H]1OC(C)=O (stereo not given in full),.,3.2µM*,.,i,i,5.6µM*
COc1ccc(Cl)cc1C(=O)NNC(=O)CNC(=O)c1ccco1,9%,0%,6%,?,i,-10%
O=[N+]([O-])c1cccc(-c2ccc(SCc3ccccn3)nn2)c1,?,26µM*,-2%,?,?,?
Cc1ccc(/C=C/c2onc(C)c2S(=O)(=O)N2CCC(C(=O)N3CCN(C)CC3)CC2)cc1,?,23µM*,?,i,i,?
Cc1ccc2cc(C)c(SCC(=O)NCc3ccco3)nc2c1,-12%,?,-7%,?,i,-24%
COc1ccc(-n2cc(-c3ccccc3)c3c(NCCOCCO)ncnc32)cc1,-7%,?,-8%,i,i,?
CC(C1CC1)N(C(=O)c1ccccc1[N+](=O)[O-])c1ccccc1 (stereo not given),-9%,8.2µM*,0%,i,i,21µM*
COc1cccc2c1C(=N)c1c(O)c3c(c(O)c1C2=O)CC(O)(C(C)=O)CC3OC1CC(N)C(O)C(C)O1 (stereo not given),21µM*,0.18µM*,21µM*,?,?,0.16µM*
CCOC(=O)C1=C(C)N(C)C(C)=C(C(=O)OCC)C1c1ccc(Cl)cc1,?,?,23µM*,?,i,?
Cc1cccc(OCCC(=O)OCC(=O)Nc2c(C)nn(-c3ccccc3)c2C)c1,9%,-13%,18%,?,i,5%
O=S(=O)(Nc1ccccc1)c1ccc(-c2cnc(C3CC3)o2)cc1,?,2.3µM*,?,?,?,3.7µM*
COCCCNc1ncnc2sc(C(=O)N3CCCCC3)c(C)c12,.,?,.,.,.,-13%[9.04 µM]
COc1cccc2c1-c1c(O)cccc1C2=O,9%,4%,1%,i,i,3%
O=C(c1cc2ccccc2oc1=O)N(c1ccccc1)C1C=CS(=O)(=O)C1 (stereo not given),-3%,-19%,0%,i,i,-4%
O=C(Nc1ccc(F)c(F)c1)C1CCN(S(=O)(=O)c2cccc3nonc23)CC1,?,?,-14%,12µM*,?,?
COc1cccc(C(=O)Nc2c3c(nn2-c2ccc(Cl)cc2)CS(=O)(=O)C3)c1,.,?,.,i,i,-19%
O=C(NC(=O)c1ccc(F)cc1)Nc1nc(-c2cccs2)cc(C(F)(F)F)n1,-5%,?,3%,i,i,?
NS(=O)(=O)c1ccc(NCc2ccccc2OCc2ccccc2F)cc1,-15%,?,-8%,?,i,?
COc1ccc(C(=S)N2CCN(c3cccc(Cl)c3)CC2)c(OC)c1,?,4.1µM*,?,i,6.5µM*,2.6µM*
Cc1c(C=O)c2ccccn2c1C(=O)c1cccc([N+](=O)[O-])c1,3%,?,-5%,i,i,?
O=C(Cn1c(=O)n(CCC(=O)N2CCc3ccccc3C2)c(=O)c2ccccc21)NCC1CCCO1 (stereo not given),7%,-17%,16%,i,i,-5%
COc1ccccc1CCC(=O)Nc1ncc(C)s1,-15%,?,-2%,23µM*,?,10µM*
SMILES,HT1080NT lethal,DT40 TDP1 no CPT,HT1080 IDH1KD tx,KB-V1 MDR tox,KB-3-1 cytotox,DT40 TDP1 CPT
CC1CCCN(CC(=O)Nc2ccc(S(=O)(=O)N3CCCCC3)cc2)C1 (stereo not given),8%,-25%,8%,i,i,?
C=CCOc1ccc(/C=C/C(=O)N2CCCN(S(=O)(=O)c3c(C)noc3C)CC2)cc1,3%,?,5%,i,i,-11%
CCc1ccc2oc(C(=O)N3CCN(c4ccccc4OC)CC3)cc(=O)c2c1,?,9.2µM*,13µM*,23µM*,18µM*,5.2µM*
Cc1[nH]nc2ncc(C(=O)c3cc(F)ccc3O)cc12,-15%,?,-15%,8.2µM*,?,?
O=C(Nc1nnc(Cc2ccccc2)s1)c1ccco1,?,-6%,14%,i,i,-7%
CC(C)(C)Cc1c(-c2cccc(Cl)c2)nc2ccc(Br)cn12,3%,?,-6%,i,i,?
CCn1cc(/C=C(\NC(=O)c2ccc(OC)cc2)C(=O)N2CCN(C)CC2)c2ccccc21,-11%,9%,-13%,i,i,-27%
COc1cccc(NC(=O)CN(C)C(=O)CCCc2nc3ccccc3c(=O)[nH]2)c1,-4%,17%,-7%,i,i,-24%
COCCNc1nc2cc(-c3ccccc3OC)sc2c(=O)n1C,1%,13µM*,-16%,?,i,18µM*
CC(NC(=O)CSc1nc2sc3c(c2c(=O)n1-c1ccccc1)CCCC3)c1ccccc1 (stereo not given),1%,?,13%,?,i,6.5µM*
CCN(c1ccccc1)S(=O)(=O)c1ccc(OC)c(NC(=O)c2ccco2)c1,-1%,21µM*,-1%,?,i,?
CC1=C(C(=O)Nc2ccc(C)cc2Cl)C2(CCCCC2)OC1=O,.,16µM*,.,.,.,?
CCC(=O)N1CCc2cc(S(=O)(=O)CCC(=O)Nc3ccc(OC)c(OC)c3)ccc21,3%,26%,8%,i,i,5%
Cc1cc(C)c(C)c(S(=O)(=O)N2CCN(C(=O)c3ccncc3)CC2)c1C,-3%,7%,2%,i,?,?

# Bioassay records: PubChem BioAssay, National Center for Advancing Translational Sciences (NCATS)
